# Reference: the supplement of paper PMC3334620
# In all, about 33,000 sequences were measured (“E-score (-0.5 to 0.5)”: median about -0.043, highest 2% from about 0.37 on). What follows is part of a selection rich in the highest values, with near analogues and random picks from the rest.
# Target: T1, Upc2 (UniProt Q12151)
# T1 sequence: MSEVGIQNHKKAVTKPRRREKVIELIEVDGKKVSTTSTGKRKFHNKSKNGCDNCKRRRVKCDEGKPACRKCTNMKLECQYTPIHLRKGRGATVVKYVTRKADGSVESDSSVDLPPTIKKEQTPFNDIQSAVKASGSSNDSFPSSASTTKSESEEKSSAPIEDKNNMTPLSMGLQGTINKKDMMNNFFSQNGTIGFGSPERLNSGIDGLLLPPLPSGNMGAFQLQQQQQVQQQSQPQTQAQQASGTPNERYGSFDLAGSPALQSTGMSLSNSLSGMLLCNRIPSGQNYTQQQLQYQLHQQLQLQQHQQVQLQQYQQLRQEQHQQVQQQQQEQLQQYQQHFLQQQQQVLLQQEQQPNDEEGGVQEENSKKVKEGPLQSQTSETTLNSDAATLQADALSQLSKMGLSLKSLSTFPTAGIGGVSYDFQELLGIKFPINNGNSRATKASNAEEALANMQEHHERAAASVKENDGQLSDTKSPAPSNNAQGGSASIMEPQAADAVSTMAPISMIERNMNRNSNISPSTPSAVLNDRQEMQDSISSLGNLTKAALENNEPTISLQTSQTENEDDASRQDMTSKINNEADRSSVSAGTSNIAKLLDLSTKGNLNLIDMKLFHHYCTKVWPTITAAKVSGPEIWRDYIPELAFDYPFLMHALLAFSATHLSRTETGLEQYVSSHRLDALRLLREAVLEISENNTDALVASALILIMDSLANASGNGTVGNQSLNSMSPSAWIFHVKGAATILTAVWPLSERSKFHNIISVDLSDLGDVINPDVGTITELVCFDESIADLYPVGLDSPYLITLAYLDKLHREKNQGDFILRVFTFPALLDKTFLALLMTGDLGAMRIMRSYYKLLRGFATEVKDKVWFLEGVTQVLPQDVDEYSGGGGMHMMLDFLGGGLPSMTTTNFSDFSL
# Assay: PBM E-score (8-mer binding enrichment) (E-score (-0.5 to 0.5)); higher = stronger / more preferred TF binding
# Conditions: protein concentration: 200 nM; construct: GST-full length
# Outline: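 PURExpress in vitro transcription/translation supplied GST-tagged yeast transcription factors, either full-length or DNA-binding domain. Applied at about 100-200 nM to universal all-10-mer Agilent arrays double-stranded by primer extension, the bound protein was detected with fluorescent anti-GST. E-scores, modified Wilcoxon-Mann-Whitney statistics, were given by the Universal PBM Analysis Suite to ungapped eight-base words pooled with their reverse complements after masliner normalisation.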
row,Sequence,PBM E-score
1,AGGTCGTC,0.0416
2,GCATACGC,0.296
3,CCTTAGGC,-0.0987
4,AGCGTAAT,-0.0565
5,AGTTCAAG,0.129
6,TGTCGACA,0.063
7,TCCTCAAA,-0.24
8,AAACGCTT,0.156
9,AATACGGG,0.229
10,CCCATACA,-0.22
11,CCCGTACC,0.383
12,CGGTTACA,0.156
13,AGCCGTAG,-0.0316
14,GATACGCA,0.276
15,ATTGAACA,-0.0652
16,CTAAACGC,0.416
17,TGAAGGCA,-0.0834
18,GCATACGA,0.47
19,GCTAGCTA,0.0155
20,ATGACTAC,0.0234
21,TTCCGGAA,-0.206
22,GCACGAGC,-0.0167
23,ACCAAACC,-0.0475
24,ACACCGTA,0.321
25,GGTAAAAC,0.0926

row,Sequence,PBM E-score
1,AGCGTTTC,0.0667
2,CCTCGTCA,0.108
3,CGGGAGGA,-0.157
4,CCGTATAC,0.475
5,CCGTCGTA,0.457
6,GTAGGAAC,0.13
7,CAGTTTAG,-0.0566
8,GGTCGTAA,0.421
9,CCACCGTA,0.399
10,CCAGTTAC,-0.21
11,CCGGTACA,0.106
12,AACAATCA,-0.0313
13,GCACGGGA,0.0149
14,ACTCAGTC,-0.097
15,ATTACCGC,0.0457
16,ACTTATGG,-0.159
17,GGAAGTAA,-0.0533
18,AGACGGCG,-0.0186
19,CTCCGTAA,0.285
20,AATCGCAA,0.0942
21,CTGTTGGC,-0.209
22,CGTACCTC,0.361
23,GACGAGAA,0.0864
24,CTAGACCA,-0.217
25,GACGTAGA,0.054

row,Sequence,PBM E-score
1,ACTGTACA,0.133
2,CGTCATGC,-0.202
3,CGTTACGC,0.282
4,GCTGCGGA,-0.164
5,AAAAAGTT,-0.0419
6,CATAAACC,-0.075
7,GACTCTCA,-0.187
8,AACGAAAA,0.368
9,ACAGTTTC,-0.0564
10,ACTGAACG,0.395
11,CTTCGTTA,0.345
12,AAGGCACC,-0.24
13,ACAGATGC,-0.00973
14,AGGCGTGA,-0.00507
15,ACGAGCGA,0.379
16,CGAGCATA,0.175
17,ATCTCGTG,0.124
18,GAAACGAA,0.41
19,GTGACCAC,-0.283
20,ACACGACT,0.194
21,CAGAGAGC,-0.203
22,CGTATAAC,0.478
23,AACGAATG,0.416
24,CCCTATCA,-0.325
25,GATTCGCA,0.131

row,Sequence,PBM E-score
1,ACTCGTGC,0.0738
2,CAGATACG,0.375
3,GGTACAGA,-0.0181
4,GCCGTTTA,0.465
5,CTACGGAA,0.0194
6,AAACGTAT,0.328
7,CAATACGG,0.196
8,GAAACGGC,0.187
9,CCGAGTGA,0.102
10,ATTTTGCA,-0.0911
11,ATGAGATG,-0.243
12,GGCGTAGA,0.048
13,AGTATATG,0.0175
14,GTATAAGA,0.395
15,CATACGTC,0.215
16,CACGAGCA,-0.0761
17,ACCAGAAC,0.0633
18,TATCCATA,0.2
19,CGTTCCCC,0.333
20,ACGAGCTA,0.394
21,ATACGGAT,0.357
22,AACGTTGA,0.0964
23,CTGAACGA,0.472
24,CCCGTAAA,0.381
25,ACGAGCCA,0.408

row,Sequence,PBM E-score
1,CCACTGTA,0.0804
2,ACTTTACG,0.409
3,CATACGCG,0.313
4,CGTTCGTA,0.45
5,ATTCGTAG,0.285
6,CAGGGTAA,-0.14
7,CACGACTC,0.0449
8,ATCGAATA,0.211
9,GCCGTATA,0.48
10,CATCTTGG,-0.305
11,TGCGTACA,0.318
12,CCTTGCAA,-0.115
13,CAGTGTCC,-0.141
14,GATGGTAC,0.139
15,ATCGTAGC,0.356
16,AGTTTATC,0.115
17,CGCTGCAC,-0.0173
18,CTGCTCAC,0.00302
19,ATCGCAGC,0.085
20,ATCGATCA,0.0619
21,ACACGGTC,-0.099
22,ACTTACGC,-0.0998
23,CTTGTACA,-0.0692
24,AGCGATAA,0.0894
25,AAACGAAT,0.451

row,Sequence,PBM E-score
1,CGTTACGA,0.417
2,GTGGATAA,-0.151
3,GCAAAACA,-0.144
4,GGAACGAC,0.453
5,AGTTCGTC,0.0871
6,GAACGGGC,0.291
7,ATCGACAG,-0.0101
8,GAAACGCA,-0.059
9,AACGAACG,0.419
10,GAGGGGGA,-0.0209
11,CTTTCTCA,0.0661
12,GGCACCAA,-0.0665
13,CCTAAACC,0.0842
14,CAACGACA,0.313
15,CGAACGGA,0.223
16,TTACTGAA,0.182
17,CGCGTTTA,0.415
18,AACATACC,0.16
19,ATACGCAA,0.37
20,GTACGGAC,0.35
21,CCACAGCG,-0.302
22,CAGGAACG,0.396
23,GGACGACA,-0.266
24,AGTGTACG,0.417
25,ACTATACT,0.152

row,Sequence,PBM E-score
1,CGCTACAG,-0.105
2,CTGTCGAA,-0.181
3,ATTTAACG,0.387
4,AGCGAGTG,0.204
5,AACGATCA,0.379
6,CGTACCAA,0.392
7,ATACGACA,0.477
8,AGGAGCCT,-0.12
9,AGTTAAGC,0.00193
10,AAGACTGG,-0.109
11,CGGTATAG,0.225
12,AGTCGTGA,-0.0656
13,CCGACGCG,0.16
14,ATCGACAA,0.0687
15,ACATCGTC,-0.00985
16,GGTTTAAC,0.138
17,ACAAGACT,-0.00931
18,ATTCGCAA,-0.00304
19,ACGGGCTC,0.128
20,ACCGATGA,0.0812
21,GGATCGTA,0.422
22,GCTATGCC,-0.282
23,CACGATAG,-0.187
